Test results reported in ChEMBL document CHEMBL3988442, “University of Dundee, Small-Polar-MMV Screening Library” (2021).
For some assays here: Results with a measured potency or affinity are listed apart.

What was measured:
Design in all cases: scale not given: direction of the effect not stated beside the values
[1] = biological target: Protein translocase subunit SecA (Escherichia coli (strain K12)) (UniProt P10408); assay: Assay to Identify E. coli SecA ATPase Inhibitors; assay type: functional; settings: 30 µM
Protein translocase subunit SecA (Escherichia coli (strain K12)), sequence (P10408 whole entry): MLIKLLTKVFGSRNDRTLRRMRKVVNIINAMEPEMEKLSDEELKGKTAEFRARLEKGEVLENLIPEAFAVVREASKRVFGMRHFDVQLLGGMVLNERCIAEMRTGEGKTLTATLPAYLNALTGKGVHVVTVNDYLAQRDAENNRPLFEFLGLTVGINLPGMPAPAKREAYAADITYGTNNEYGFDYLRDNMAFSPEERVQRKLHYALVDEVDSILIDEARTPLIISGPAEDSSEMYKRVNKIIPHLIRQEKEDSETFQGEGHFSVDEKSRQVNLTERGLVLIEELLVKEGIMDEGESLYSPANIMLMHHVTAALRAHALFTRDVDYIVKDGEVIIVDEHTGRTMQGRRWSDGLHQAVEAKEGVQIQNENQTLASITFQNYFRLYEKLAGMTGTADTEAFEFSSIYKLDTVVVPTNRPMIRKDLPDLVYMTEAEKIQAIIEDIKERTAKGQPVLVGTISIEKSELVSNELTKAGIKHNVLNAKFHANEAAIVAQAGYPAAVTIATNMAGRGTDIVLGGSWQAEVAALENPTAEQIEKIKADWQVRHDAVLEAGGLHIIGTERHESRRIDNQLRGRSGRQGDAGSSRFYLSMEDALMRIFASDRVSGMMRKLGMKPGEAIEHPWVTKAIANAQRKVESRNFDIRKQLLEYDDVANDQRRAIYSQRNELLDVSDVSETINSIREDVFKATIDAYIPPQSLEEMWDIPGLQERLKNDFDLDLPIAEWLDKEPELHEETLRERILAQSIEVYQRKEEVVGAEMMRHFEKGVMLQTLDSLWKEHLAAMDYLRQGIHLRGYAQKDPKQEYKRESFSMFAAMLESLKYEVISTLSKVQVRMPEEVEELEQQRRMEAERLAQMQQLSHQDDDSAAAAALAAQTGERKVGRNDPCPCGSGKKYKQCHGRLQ

[2] = biological target: T1, Ubiquitin-activating enzyme e1, putative (Leishmania donovani (strain BPK282A1)) (UniProt E9BSI1); assay: Leishmania donovani Ubiquitin Activating Enzyme (LdE1); assay type: functional; settings: 30 µM
T1 sequence (whole entry): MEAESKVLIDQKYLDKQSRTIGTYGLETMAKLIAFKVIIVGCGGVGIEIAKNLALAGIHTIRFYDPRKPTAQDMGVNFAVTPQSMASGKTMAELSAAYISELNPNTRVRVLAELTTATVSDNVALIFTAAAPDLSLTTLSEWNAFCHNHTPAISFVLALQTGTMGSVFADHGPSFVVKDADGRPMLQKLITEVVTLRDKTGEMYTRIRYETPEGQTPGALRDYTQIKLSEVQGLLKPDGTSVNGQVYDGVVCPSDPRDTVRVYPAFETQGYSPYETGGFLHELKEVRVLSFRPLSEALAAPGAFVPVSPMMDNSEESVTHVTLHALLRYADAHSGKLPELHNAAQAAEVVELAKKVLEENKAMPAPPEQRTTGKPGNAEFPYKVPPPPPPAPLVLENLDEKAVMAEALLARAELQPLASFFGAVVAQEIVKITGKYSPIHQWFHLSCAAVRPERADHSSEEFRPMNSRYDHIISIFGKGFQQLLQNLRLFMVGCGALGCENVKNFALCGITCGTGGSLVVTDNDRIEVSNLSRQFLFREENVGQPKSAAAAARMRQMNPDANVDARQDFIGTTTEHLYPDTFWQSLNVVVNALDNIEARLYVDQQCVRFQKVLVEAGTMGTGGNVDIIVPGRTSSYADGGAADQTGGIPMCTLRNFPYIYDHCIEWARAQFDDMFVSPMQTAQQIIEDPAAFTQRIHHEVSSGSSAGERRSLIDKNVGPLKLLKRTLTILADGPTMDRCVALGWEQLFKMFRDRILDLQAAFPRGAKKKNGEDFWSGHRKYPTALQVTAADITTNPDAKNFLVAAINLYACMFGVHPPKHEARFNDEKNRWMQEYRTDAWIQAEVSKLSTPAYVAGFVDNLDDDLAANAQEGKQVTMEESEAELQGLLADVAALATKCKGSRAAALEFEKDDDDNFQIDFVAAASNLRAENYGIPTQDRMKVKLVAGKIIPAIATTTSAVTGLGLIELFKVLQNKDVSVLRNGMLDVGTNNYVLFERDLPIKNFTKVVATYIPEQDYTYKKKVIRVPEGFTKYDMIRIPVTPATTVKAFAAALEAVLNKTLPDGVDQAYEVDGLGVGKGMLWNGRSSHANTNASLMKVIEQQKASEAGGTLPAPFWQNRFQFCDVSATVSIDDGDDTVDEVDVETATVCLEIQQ

[3] = biological target: AMP-activated protein kinase, AMPK (Homo sapiens) (UniProt P54646+O43741+P54619+Q9UGJ0+Q9Y478+Q13131+Q9UGI9); assay: AMP-dependent Kinase enzyme assay. An in vitro enzyme assay that detects ADP turnover that is directly proportional to AMPK activity. This uses naive AMPK that is activated during the assay with MK-8722; assay type: functional; settings: 30 µM
[4] = biological target: Sialic acid-binding Ig-like lectin 9 (Homo sapiens) (UniProt Q9Y336); assay: Hs-Siglec9 ALPHAscreen SOP 20170721; settings: 10 µM
Sialic acid-binding Ig-like lectin 9 (Homo sapiens), sequence (Q9Y336 whole entry): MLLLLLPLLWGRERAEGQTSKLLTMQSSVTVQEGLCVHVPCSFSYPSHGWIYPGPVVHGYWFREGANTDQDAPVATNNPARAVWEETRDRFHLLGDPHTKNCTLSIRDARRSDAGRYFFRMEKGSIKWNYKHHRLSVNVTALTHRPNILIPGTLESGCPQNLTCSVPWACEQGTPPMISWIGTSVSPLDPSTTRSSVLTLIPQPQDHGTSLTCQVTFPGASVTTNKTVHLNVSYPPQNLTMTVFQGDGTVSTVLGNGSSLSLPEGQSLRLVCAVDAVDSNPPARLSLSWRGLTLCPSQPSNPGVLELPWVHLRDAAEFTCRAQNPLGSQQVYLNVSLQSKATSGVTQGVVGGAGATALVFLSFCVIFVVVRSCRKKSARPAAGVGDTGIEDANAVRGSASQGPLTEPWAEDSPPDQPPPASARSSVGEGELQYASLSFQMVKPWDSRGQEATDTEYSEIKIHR

Trypanosoma cruzi = assay: Trypanosoma cruzi phosphomannomutase and mannose-1-phosphate guanylyltransferase assay; assay type: functional; settings: 10 µM
[5] = biological target: T2, Arginase-2, mitochondrial (Homo sapiens) (UniProt P78540); assay: in vitro enzyme assay to detect the production of urea directly proportional to the activity of Arginase II; assay type: functional; settings: 33.3 µM; note: in the data most compounds retested in dose-response had high values
T2 sequence (whole entry): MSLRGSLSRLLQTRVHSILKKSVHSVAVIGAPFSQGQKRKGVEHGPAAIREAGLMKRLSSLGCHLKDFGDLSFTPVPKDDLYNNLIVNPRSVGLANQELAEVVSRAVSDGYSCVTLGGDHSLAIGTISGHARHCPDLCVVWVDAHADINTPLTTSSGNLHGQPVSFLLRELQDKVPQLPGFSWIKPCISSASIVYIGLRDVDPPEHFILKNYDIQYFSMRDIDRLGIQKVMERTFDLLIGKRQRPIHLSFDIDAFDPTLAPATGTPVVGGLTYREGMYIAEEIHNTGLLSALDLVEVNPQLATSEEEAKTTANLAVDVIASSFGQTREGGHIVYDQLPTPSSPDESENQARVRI

[6] = biological target: T3, Proteasome subunit beta (Trypanosoma cruzi) (UniProt O96673); assay: Trypanosoma cruzi proteasome chymotrypsin-like activity (TcProtChymo) assay.; note: in the data most compounds retested in dose-response had high values; assay type: functional; settings: 9.37 µM
T3 sequence (whole entry): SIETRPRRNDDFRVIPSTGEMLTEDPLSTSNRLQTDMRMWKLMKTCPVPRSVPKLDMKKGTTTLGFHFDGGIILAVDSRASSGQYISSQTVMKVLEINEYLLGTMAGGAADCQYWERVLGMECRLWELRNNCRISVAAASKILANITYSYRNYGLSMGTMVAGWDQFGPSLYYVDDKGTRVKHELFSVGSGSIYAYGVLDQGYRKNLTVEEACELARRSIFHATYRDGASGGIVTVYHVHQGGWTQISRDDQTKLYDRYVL

Homo sapiens = organism: Homo sapiens; assay: To identify inhibition of the IFN signalling (Jak-Stat) pathway via expression of an eGFP reporter gene under the control of an IFN-stimulated response element (ISRE) containing MxA promoter.; assay type: functional; settings: 30 µM
[7] = biological target: T4, Tyrosyl-tRNA synthetase, putative (Trypanosoma cruzi (strain CL Brener)) (UniProt Q4DSP6); assay: Trypanosoma cruzi tyrosyl tRNA synthetase (TcYRS) _High Tyrosine SOP; assay type: functional; settings: 30 µM; note: in the data most compounds retested in dose-response had high values
T4 sequence (whole entry): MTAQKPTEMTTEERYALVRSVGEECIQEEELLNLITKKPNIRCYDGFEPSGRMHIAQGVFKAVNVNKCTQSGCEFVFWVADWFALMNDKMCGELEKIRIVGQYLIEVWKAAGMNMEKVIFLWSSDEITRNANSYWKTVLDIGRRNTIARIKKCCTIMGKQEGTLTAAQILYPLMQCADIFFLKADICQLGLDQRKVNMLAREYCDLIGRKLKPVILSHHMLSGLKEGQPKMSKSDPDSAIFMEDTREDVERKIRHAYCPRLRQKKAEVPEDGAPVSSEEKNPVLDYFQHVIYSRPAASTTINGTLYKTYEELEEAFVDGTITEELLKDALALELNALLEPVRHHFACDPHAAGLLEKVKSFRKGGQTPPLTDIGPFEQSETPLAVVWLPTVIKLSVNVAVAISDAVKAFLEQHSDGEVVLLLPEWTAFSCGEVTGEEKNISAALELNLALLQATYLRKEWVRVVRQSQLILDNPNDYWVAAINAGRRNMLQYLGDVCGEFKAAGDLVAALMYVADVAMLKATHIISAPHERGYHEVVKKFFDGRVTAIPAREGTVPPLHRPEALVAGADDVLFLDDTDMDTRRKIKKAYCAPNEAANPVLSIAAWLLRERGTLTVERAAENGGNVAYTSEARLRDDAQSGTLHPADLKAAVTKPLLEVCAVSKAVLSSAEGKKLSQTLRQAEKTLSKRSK

[8] = biological target: T4, Tyrosyl-tRNA synthetase, putative (Trypanosoma cruzi (strain CL Brener)); assay: Trypanosoma cruzi tyrosyl tRNA synthetase (TcYRS) SOP; assay type: functional; settings: 30 µM
[9] = biological target: Chromo domain-containing protein 1 (Saccharomyces cerevisiae (strain ATCC 204508 / S288c) (Baker's yeast)) (UniProt P32657); assay: ScCHD-1 Enzyme Inhibition Assay; assay type: functional; settings: 30 µM; note: in the data most compounds retested in dose-response had high values
Chromo domain-containing protein 1 (Saccharomyces cerevisiae (strain ATCC 204508 / S288c) (Baker's yeast)), sequence (P32657 whole entry, the tested form may be a part): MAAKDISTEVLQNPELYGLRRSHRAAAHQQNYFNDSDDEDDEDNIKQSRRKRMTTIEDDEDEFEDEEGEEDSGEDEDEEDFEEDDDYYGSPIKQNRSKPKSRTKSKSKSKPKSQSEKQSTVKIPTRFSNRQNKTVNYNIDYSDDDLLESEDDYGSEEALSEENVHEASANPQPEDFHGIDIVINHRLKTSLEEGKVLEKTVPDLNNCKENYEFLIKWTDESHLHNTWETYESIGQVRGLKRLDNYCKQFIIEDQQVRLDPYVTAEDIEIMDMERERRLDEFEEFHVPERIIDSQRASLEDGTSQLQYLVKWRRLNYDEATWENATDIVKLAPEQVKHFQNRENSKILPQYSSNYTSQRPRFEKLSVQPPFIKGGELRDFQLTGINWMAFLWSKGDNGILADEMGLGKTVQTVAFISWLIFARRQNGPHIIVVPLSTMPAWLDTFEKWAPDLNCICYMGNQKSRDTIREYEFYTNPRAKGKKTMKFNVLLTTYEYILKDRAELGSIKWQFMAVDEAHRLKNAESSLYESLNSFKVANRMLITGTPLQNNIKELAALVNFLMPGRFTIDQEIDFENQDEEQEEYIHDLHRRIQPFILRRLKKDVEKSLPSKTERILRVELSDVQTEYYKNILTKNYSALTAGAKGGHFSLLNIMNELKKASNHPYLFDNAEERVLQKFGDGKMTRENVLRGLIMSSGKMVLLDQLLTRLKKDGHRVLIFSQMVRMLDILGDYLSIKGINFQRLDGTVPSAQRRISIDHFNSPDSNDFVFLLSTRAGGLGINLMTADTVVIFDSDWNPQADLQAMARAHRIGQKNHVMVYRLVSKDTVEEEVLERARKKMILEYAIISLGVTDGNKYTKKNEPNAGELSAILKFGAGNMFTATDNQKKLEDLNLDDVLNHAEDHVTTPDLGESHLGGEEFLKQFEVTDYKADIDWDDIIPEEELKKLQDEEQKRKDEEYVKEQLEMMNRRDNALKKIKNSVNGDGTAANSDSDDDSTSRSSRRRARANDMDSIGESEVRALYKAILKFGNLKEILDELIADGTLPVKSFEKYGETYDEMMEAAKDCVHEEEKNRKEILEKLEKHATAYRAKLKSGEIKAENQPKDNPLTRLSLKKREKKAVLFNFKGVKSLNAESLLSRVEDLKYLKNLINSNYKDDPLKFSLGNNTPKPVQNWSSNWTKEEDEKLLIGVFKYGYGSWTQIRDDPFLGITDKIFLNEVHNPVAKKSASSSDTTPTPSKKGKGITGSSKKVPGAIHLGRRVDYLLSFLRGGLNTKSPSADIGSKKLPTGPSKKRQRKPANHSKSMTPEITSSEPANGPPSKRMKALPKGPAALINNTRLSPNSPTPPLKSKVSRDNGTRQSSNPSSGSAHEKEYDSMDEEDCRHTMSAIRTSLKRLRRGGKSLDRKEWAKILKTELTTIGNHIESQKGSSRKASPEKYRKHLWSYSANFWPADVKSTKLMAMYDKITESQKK

| Compound | Percent Effect [1] [%] | Percent Effect [2] [%] | Percent Effect [3] [%] | Percent Effect [4] [%] | Percent Effect (Trypanosoma cruzi) [%] | Percent Effect [5] [%] | Percent Effect [6] [%] | Percent Effect (Homo sapiens) [%] | Percent Effect [7] [%] | Percent Effect [8] [%] | Percent Effect [9] [%] |
| --- | --- | --- | --- | --- | --- | --- | --- | --- | --- | --- | --- |
| CSCC[C@H](NC(=O)Cn1ccc2c(Cl)cccc21)C(=O)O | 0.448 | 12 | 2.92 | 2.75 | -3.93 | -6.87 | 15.2 | -1.36 | 3.17 | 7.69 | -6.56 |
| Cc1cc(C)c(OCC(=O)NS(=O)(=O)c2cccnc2)c(C)c1 | -3.5 | 21.1 | -5.54 | 1.96 | 3.95 | -0.766 | 16 | 6.77 | 10.3 | 24.4 | -14 |
| CO[C@@H]1CC[C@H]2[C@H]1OCCN2C(=O)COc1ccc(F)cc1 | 0.9 | -2.7 | 12.4 | 0.225 | -4.01 | 3.5 | 15.3 | 3.76 | 4.32 | -2.56 | 0.177 |
| CCC(C)NC(=O)N1CCCn2cnc(CO)c2C1 (configuration not stated) | -0.731 | 2.74 | 1.02 | 5.8 | 0.198 | 2 | 4.54 | 6.37 | 6.25 | 6.17 | 1.09 |
| CCN1CCC2(CC1)CC(NC(=O)N(C)C)c1cc(C)ccc12 (configuration not stated) | -2.37 | 16 | 4.2 | 0.476 | 3.28 | -52.9 | 14.4 | -15.2 | 8.33 | -50 | -7.48 |
| C=Cn1ncc(CN2C[C@@H]3CCCN3C[C@H]2CCSC)c1C | -0.255 | 1.35 | 5.26 | 9.13 | 4.94 | -1.16 | 9.36 | 15.9 | 1.07 | 1.3 | -6.62 |
| CC(C)c1noc(CN2CCN(C(=O)c3ccccc3F)CC2)n1 | -4.33 | 13.5 | -4.45 | 3.5 | -2.32 | -3.88 | 6.82 | 23.6 | 7.92 | 18.3 | 0.419 |
| COc1cc(C(=O)Nc2c(C)noc2C)ccc1C | -3.57 | 17.7 | 2.44 | 6.13 | 3.87 | -4.56 | 1.88 | 18.6 | 4.43 | 16.5 | -5.84 |
| CC(=O)c1cccc(NC(=O)COc2c(C)n(C)ccc2=O)c1 | -3.77 | 9.33 | 5.33 | 5.82 | -2.95 | -12.5 | 16.1 | 7.79 | 7.41 | 20.5 | -2.85 |
| Cc1csc(C2CCCN(C(=O)c3cnc4n[nH]c(C)c4c3)C2)n1 (configuration not stated) | -3.7 | 10.8 | -5.48 | 6.11 | 2.36 | -2 | 2.7 | 16.8 | 7.39 | 18.5 | -8.83 |
| c1ccc(Cn2cc3c(n2)C(CNCc2ccco2)OCC3)nc1 (configuration not stated) | -3.96 | 2.7 | 0.188 | 3.43 | -4.49 | 4.17 | 2.79 | -8.58 | 4.95 | 11 | -1.79 |
| Cc1cc(C)c(CNC(=O)N2CCN(c3cnccn3)CC2)c(=O)[nH]1 | -7.87 | 18.4 | -1.35 | 2.54 | 6.96 | -1.53 | 12.2 | 11.3 | 3.43 | 9.76 | -9.64 |
| CCc1nc(CN(Cc2cccs2)CC2CCCO2)no1 (configuration not stated) | -0.473 | -11.4 | 2.16 | 0.0835 | -0.308 | 2.37 | 4.29 | 10.4 | -3.12 | 5.06 | 3.56 |
| CN(CCNC(=O)N1CCN(Cc2ccon2)CC1)C1CCCC1 | -7 | 2.67 | 3.19 | -0.946 | 1.85 | 4.69 | -2.27 | 4.26 | 4.92 | 8.64 | -1.28 |
| CNC(=O)C1(c2cnccn2)CCCN1C(=O)c1ccn(C)n1 (configuration not stated) | -5.86 | 6.76 | 3.23 | -2.02 | 0.593 | -1.16 | 1.4 | 7.86 | 4.3 | 74 | -22 |
| CCn1cc(NC(=O)C2CCN(CCOC(C)C)CC2)cn1 | -6.99 | 7.89 | -2.47 | -0.756 | -6.07 | -3.6 | 3.98 | 6.54 | 2.46 | 3.7 | 0.215 |
| CNCC(=O)N1CCCC(c2cccc(Nc3nc(C)cc(C)n3)n2)C1 (configuration not stated) | -3.22 | 28.4 | 6.16 | -10.1 | 3.56 | -5.34 | 14.3 | 22 | 3.23 | 11.7 | -21.5 |
| CC(=O)c1cccc(NC(=O)CN2CCCCC2C2OCCO2)c1 (configuration not stated) | -5.29 | 5.41 | 1.19 | -1.14 | -2.54 | 5 | 8.37 | -2.75 | 5.94 | 11 | -4.75 |
| Cc1noc(C)c1CN1CCN(Cc2nccn2C)C(C)C1 (configuration not stated) | 0.213 | 10.1 | -9.19 | 2.86 | -10.1 | 5.7 | 5.65 | 18.5 | -0.493 | 11.4 | -5.78 |
| COCc1cncc2c1CCN(C(=O)c1ccc(C)o1)C2 | -3.33 | 10.7 | 1.34 | -0.678 | -4.63 | -60 | 6.33 | -0.987 | 4.17 | 5 | -6.41 |
| CCOC(C)c1nc(CN2CCC(CNC(C)=O)CC2)cs1 (configuration not stated) | -1.27 | 0 | -5.03 | 0.273 | 1.93 | -2.86 | 8.97 | -19.2 | -0.529 | -2.44 | -2.65 |
| O=C(c1ccc(Br)o1)N1CCN(Cc2ccc(OC(F)(F)F)cc2)CC1 | -1.82 | 5.48 | 27.2 | -16.1 | -1.96 | -0.455 | 8.87 | 37.2 | 2.15 | 7.5 | -3.29 |
